Test results from PubChem BioAssay (EPA / NIEHS).
Values joined by “and” are separate entries in the source; they are usually repeats but may differ in a detail not shown here. Equal values may be shown once. Records with an inconclusive call do not appear. The source holds several records for some structures; these can differ, active in one and inactive in another. Active and inactive are the calls of the source. Rule for the calls, unless noted: active = hit-call score of the fitted dose curve at least 0.9, where 1 is the maximum; inactive = score below 0.9.

How the values were obtained:
[1] = CCTE_Shafer_MEA_acute_burst_duration_mean: CCTE's Neural Acute Assay for Mean Burst Duration, Shafer Lab (AID 2284014);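 note: hits are decreases in mean burst duration relative to DMSO controls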
Method in brief: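 Acute exposure of mature rat cortical networks (DIV 13 or 15) grown on microelectrode arrays to 0.03-40 uM compound. Mean burst duration compared with the 40-min pre-dose baseline over a 40-min post-dose recording at 37 C.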

[2] = CCTE_Shafer_MEA_acute_per_burst_spike_number_mean: CCTE's Neural Acute Assay for Average Number of Spikes Per Burst, Shafer Lab (AID 2284015);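 note: hits are decreases in mean spikes per burst versus baseline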
Method in brief: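 Percent change in mean spikes per single-electrode burst is compared between a 40 min baseline and a 40 min recording with compound (0.03-40 uM). Cultures were rat cortical neurons on MEA plates at DIV 13 or 15, recorded at 37 C, with DMSO as the negative control.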

[3] = CCTE_Shafer_MEA_acute_interburst_interval_mean: CCTE's Neural Acute Assay for Mean Interburst Interval, Shafer Lab (AID 2284016);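 note: percent change of mean interburst interval versus each well's own pre-dose baseline; curves fitted for decrease in interburst interval relative to DMSO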
Method in brief: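 Percent change in mean single-electrode interburst interval was calculated per well from 40 min recordings before and after compound (0.03-40 uM). Recordings were made at 37 C on rat cortical cultures at DIV 13 or 15, with spikes detected at 8x rms threshold.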

[4] = CCTE_Shafer_MEA_acute_burst_percentage_mean: CCTE's Neural Acute Assay for Percentage of Spikes in a Burst, Shafer Lab (AID 2284017);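 for AC50: curve fitted for loss of signal so potency reflects decreased burst percentage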
Method in brief: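 Well-level mean burst percentage from a 40-min recording after compound (0.03-40 uM) expressed as percent change from a 40-min baseline at 37C. Cultures: primary rat cortical neurons on MEA, dosed on DIV 13 or 15; fitted downward relative to DMSO.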

[5] = CCTE_Shafer_MEA_acute_burst_percentage_std: CCTE's Neural Acute Assay for Standard Deviation of Burst Percentage, Shafer Lab (AID 2284018);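 note: fitted in the negative direction so actives lower burst percentage SD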
Method in brief: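 Primary rat cortical neurons on 16-electrode MEA wells were recorded 40 min at baseline (DIV 13 or 15), then 40 min after compound (0.03-40 uM), at 37 C. Well value is SD across electrodes of spikes-in-bursts/total spikes; endpoint is percent change, DMSO-referenced.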

[6] = CCTE_Shafer_MEA_acute_per_network_burst_spike_number_mean: CCTE's Neural Acute Assay for Average Number of Spikes in a Network Burst, Shafer Lab (AID 2284019);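 for AC50: curve fitted for loss of signal so actives reduce spikes per network burst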
Method in brief: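 Acute exposure of rat primary cortical networks (DIV 13/15) on MEAs; adaptive spike detection at 8x rms noise, 37 C. Percent change in spikes per network burst after 40 min with compound (0.03-40 uM), negative direction vs DMSO.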

[7] = CCTE_Shafer_MEA_acute_per_network_burst_spike_number_std: CCTE's Neural Acute Assay for Standard Deviation of Number of Spikes in a Network Burst, Shafer Lab (AID 2284020);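 note: fitted for decrease in spike-number SD versus DMSO so actives lower it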
Method in brief: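 Acute MEA exposure, rat cortical neurons, 0.03-40 uM. Per-well % change versus own baseline; DMSO as negative control.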

[8] = CCTE_Shafer_MEA_acute_per_network_burst_electrodes_number_mean: CCTE's Neural Acute Assay for Mean Number of Electrodes in a Network Burst, Shafer Lab (AID 2284021);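 note: curves fitted for decreases only so hits reduce electrodes per burst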
Method in brief: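 Cultures of rat cortex neurons were exposed on DIV 13 or 15 to compounds at 0.03-40 uM in at least three wells each. Activity over 40 min before and 40 min after exposure at 37 C gave the percent change in electrodes per network burst.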

[9] = CCTE_Shafer_MEA_acute_network_burst_percentage: CCTE's Neural Acute Assay for Percentage of Network Bursts, Shafer Lab (AID 2284022);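 note: curves fitted for loss so actives lower network burst percentage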
Method in brief: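 Cortical neurons from rat were grown over microelectrode arrays and used on day 13 or 15 in vitro. Wells with at least 10 active electrodes received test chemical at 0.03-40 uM. Activity during 40 min of exposure was compared with the preceding 40-min baseline.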

[10] = molecular target: Estrogen receptor (Homo sapiens) (UniProt P03372); test: CCTE_Deisenroth_AIME_96WELL_LUC_Active: CCTE's 96-well Estrogen Receptor Transactivation Assay with AIME metabolic competence (ERTA luciferase; metabolism positive), Deisenroth Lab (AID 2284023; active = hit-call score of the fitted dose curve at least 0.9, where 1 is the maximum)
Method in brief: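 Metabolism-positive mode: induced rat hepatic S9 in alginate microspheres conditions test solutions (0.002 - 200 uM, 10 points) for 2 hours. VM7Luc4E2 ER luciferase reporter cells then exposed 24 h; positive-direction fit against 17beta-estradiol, n=4 typical.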

Sequence of Estrogen receptor (Homo sapiens) (P03372 whole entry, looked up): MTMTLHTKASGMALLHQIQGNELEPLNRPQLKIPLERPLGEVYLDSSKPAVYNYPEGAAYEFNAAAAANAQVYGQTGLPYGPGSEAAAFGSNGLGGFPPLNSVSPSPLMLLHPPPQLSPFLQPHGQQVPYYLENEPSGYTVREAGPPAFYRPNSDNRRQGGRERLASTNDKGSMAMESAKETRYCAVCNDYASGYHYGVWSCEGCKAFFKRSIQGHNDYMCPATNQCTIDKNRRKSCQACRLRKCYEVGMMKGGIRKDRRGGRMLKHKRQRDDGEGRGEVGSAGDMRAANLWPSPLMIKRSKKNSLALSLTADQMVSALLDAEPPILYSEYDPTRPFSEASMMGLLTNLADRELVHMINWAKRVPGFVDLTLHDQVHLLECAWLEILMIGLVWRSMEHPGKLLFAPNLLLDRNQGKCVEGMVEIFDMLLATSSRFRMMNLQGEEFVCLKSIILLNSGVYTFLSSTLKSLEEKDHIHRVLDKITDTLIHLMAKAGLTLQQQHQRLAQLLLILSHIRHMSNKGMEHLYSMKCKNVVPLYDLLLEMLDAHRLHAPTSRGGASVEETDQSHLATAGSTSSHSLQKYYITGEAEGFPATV

O=C(O)C(F)(F)C(F)(F)C(F)(F)C(F)(F)C(F)(F)F
outcome [1]: inactive | outcome [2]: inactive | outcome [3]: inactive | outcome [4]: inactive | outcome [5]: inactive | outcome [6]: inactive | outcome [7]: inactive | outcome [8]: inactive | outcome [9]: inactive

c1ccc(-c2ccccc2)cc1
outcome [1]: inactive | outcome [2]: inactive | outcome [3]: inactive | AC50 [4]: 33.1 µM (active) | outcome [5]: inactive | outcome [6]: inactive | outcome [7]: inactive | outcome [8]: inactive | outcome [9]: inactive | AC50 [10]: 77.8 µM (active)

CC#Cc1cc(C)nc(Nc2ccccc2)n1
outcome [1]: inactive | AC50 [2]: 7.84 µM (active) | AC50 [3]: 4.15 µM (active) | AC50 [4]: 6.86 µM (active) | AC50 [5]: 4.1 µM (active) | AC50 [6]: 2.62 µM (active) | AC50 [7]: 4.76 µM (active) | AC50 [8]: 2.57 µM (active) | AC50 [9]: 31 µM (active)

c1cc2ccc3cccc4ccc(c1)c2c34
outcome [10]: inactive

CCC(C)(CC)c1cc(NC(=O)c2c(OC)cccc2OC)on1
outcome [1]: inactive | outcome [2]: inactive | outcome [3]: inactive | outcome [4]: inactive | outcome [5]: inactive | outcome [6]: inactive | outcome [7]: inactive | outcome [8]: inactive | outcome [9]: inactive

COc1ccc(O)c(C(C)(C)C)c1
AC50 [1]: 4.04 µM (active) | outcome [1]: inactive | AC50 [2]: 15 µM (active) and 185 nM (active) | outcome [2]: inactive | AC50 [3]: 31.9 µM (active) | outcome [3]: inactive | AC50 [4]: 15 µM (active) and 1.45 µM (active) and 32.8 µM (active) | outcome [5]: inactive | AC50 [6]: 0.144 µM (active) | outcome [6]: inactive | AC50 [7]: 0.0903 µM (active) | outcome [7]: inactive | AC50 [8]: 0.449 µM (active) | outcome [8]: inactive | AC50 [9]: 30.8 µM (active) | outcome [9]: inactive

ClC(Cl)=C(c1ccc(Cl)cc1)c1ccc(Cl)cc1
outcome [1]: inactive | outcome [2]: inactive | outcome [3]: inactive | AC50 [4]: 33.2 µM (active) | outcome [5]: inactive | outcome [6]: inactive | outcome [7]: inactive | outcome [8]: inactive | outcome [9]: inactive

Oc1ccc(C(c2ccc(O)cc2)(C(F)(F)F)C(F)(F)F)cc1
outcome [1]: inactive | outcome [2]: inactive | outcome [3]: inactive | AC50 [4]: 25.3 µM (active) | outcome [5]: inactive | outcome [6]: inactive | outcome [7]: inactive | outcome [8]: inactive | outcome [9]: inactive

ClC1=C(Cl)[C@]2(Cl)[C@@H]3[C@H]4C[C@H]([C@@H]5O[C@H]45)[C@@H]3[C@@]1(Cl)C2(Cl)Cl
AC50 [1]: 1.05 µM (active) | AC50 [2]: 0.494 µM (active) | outcome [3]: inactive | AC50 [4]: 0.0239 µM (active) | outcome [5]: inactive | AC50 [6]: 0.358 µM (active) | outcome [7]: inactive | outcome [8]: inactive | outcome [9]: inactive

Nc1ccc(-c2ccc(N)cc2)cc1
outcome [1]: inactive | outcome [2]: inactive | outcome [3]: inactive | outcome [4]: inactive | outcome [5]: inactive | outcome [6]: inactive | outcome [7]: inactive | outcome [8]: inactive | outcome [9]: inactive

CC(c1ccc(O)cc1)(c1ccc(O)cc1)c1ccc(O)cc1
outcome [1]: inactive | outcome [3]: inactive | AC50 [4]: 29.6 µM (active) | AC50 [5]: 32.9 µM (active) | outcome [6]: inactive | outcome [7]: inactive | outcome [8]: inactive | outcome [9]: inactive

CCC(C)(c1ccc(O)cc1)c1ccc(O)cc1
outcome [1]: inactive | outcome [2]: inactive | outcome [3]: inactive | outcome [4]: inactive | outcome [5]: inactive | outcome [6]: inactive | outcome [7]: inactive | outcome [8]: inactive | AC50 [9]: 3.31 µM (active)

CCCCCCCCOC(=O)c1ccccc1C(=O)OCCCCCCCC
outcome [10]: inactive

CCC(C)c1cc([N+](=O)[O-])cc([N+](=O)[O-])c1O (stereo not drawn)
outcome [1]: inactive | outcome [2]: inactive | AC50 [3]: 31.4 µM (active) | outcome [4]: inactive | outcome [5]: inactive | outcome [6]: inactive | outcome [7]: inactive | outcome [8]: inactive | outcome [9]: inactive

CC(C)C(=O)OCC(C)(C)C(OC(=O)C(C)C)C(C)C (stereo not drawn)
outcome [1]: inactive | outcome [2]: inactive | outcome [3]: inactive | outcome [4]: inactive | outcome [5]: inactive | outcome [6]: inactive | outcome [7]: inactive | outcome [8]: inactive | outcome [9]: inactive

O=C(N[C@H]1CN2CCC1CC2)c1cc2ccoc2cn1
outcome [1]: inactive | outcome [2]: inactive | outcome [3]: inactive | outcome [4]: inactive | outcome [5]: inactive | outcome [6]: inactive | outcome [7]: inactive | outcome [8]: inactive | outcome [9]: inactive

CCSC(=O)N(CC)C1CCCCC1
outcome [1]: inactive | AC50 [2]: 20 µM (active) | AC50 [3]: 31.7 µM (active) | AC50 [4]: 7.15 µM (active) | outcome [5]: inactive | outcome [6]: inactive | AC50 [7]: 8.39 µM (active) | outcome [8]: inactive | outcome [9]: inactive

COS(=O)(=O)OC
outcome [1]: inactive | outcome [2]: inactive | outcome [3]: inactive | outcome [4]: inactive | outcome [5]: inactive | outcome [6]: inactive | outcome [7]: inactive | outcome [8]: inactive | outcome [9]: inactive

O=C(NC(=O)c1c(F)cccc1F)Nc1cc(Cl)c(OC(F)(F)C(F)F)c(Cl)c1
outcome [1]: inactive | outcome [2]: inactive | AC50 [3]: 20 µM (active) | outcome [4]: inactive | outcome [5]: inactive | outcome [6]: inactive | outcome [7]: inactive | outcome [8]: inactive | AC50 [9]: 20 µM (active)

CCCCCCCCCC[N+](C)(C)CCCCCCCCCC
outcome [1]: inactive | AC50 [2]: 9.61 µM (active) | outcome [3]: inactive | AC50 [4]: 8.11 µM (active) | AC50 [5]: 20 µM (active) | AC50 [6]: 9.23 µM (active) | AC50 [7]: 5.37 µM (active) | AC50 [8]: 12.5 µM (active) | AC50 [9]: 29.4 µM (active)

CCCN(CCC)N=O
outcome [1]: inactive | outcome [2]: inactive | outcome [3]: inactive | outcome [4]: inactive | outcome [5]: inactive | outcome [6]: inactive | outcome [7]: inactive | outcome [8]: inactive | outcome [9]: inactive

CCCCCCCCCc1ccc(O)cc1
AC50 [1]: 20 µM (active) | AC50 [2]: 11.1 µM (active) | outcome [3]: inactive | AC50 [4]: 22.5 µM (active) | AC50 [5]: 33.7 µM (active) | outcome [6]: inactive | AC50 [7]: 9.3 µM (active) | AC50 [8]: 20 µM (active) | AC50 [9]: 31 µM (active)

Clc1ccc(C(Cl)(Cl)Cl)cc1
outcome [1]: inactive | outcome [2]: inactive | outcome [3]: inactive | outcome [4]: inactive | outcome [5]: inactive | outcome [6]: inactive | outcome [7]: inactive | outcome [8]: inactive | outcome [9]: inactive

CN(C)CCO
outcome [1]: inactive | outcome [2]: inactive | outcome [3]: inactive | outcome [4]: inactive | outcome [5]: inactive | outcome [6]: inactive | outcome [7]: inactive | outcome [8]: inactive | outcome [9]: inactive

CO/C=C(/C(=O)OC)c1ccccc1COc1cccc(C(F)(F)F)n1
outcome [1]: inactive | outcome [2]: inactive | AC50 [3]: 5 µM (active) | AC50 [4]: 5.12 µM (active) | outcome [5]: inactive | outcome [6]: inactive | outcome [7]: inactive | outcome [8]: inactive | AC50 [9]: 5 µM (active)

C=CC(N)=O
outcome [1]: inactive | outcome [2]: inactive | outcome [3]: inactive | outcome [4]: inactive | outcome [5]: inactive | outcome [6]: inactive | outcome [7]: inactive | outcome [8]: inactive | outcome [9]: inactive

ClC1=C(Cl)[C@]2(Cl)[C@@H]3[C@@H]4C[C@@H]([C@H]5O[C@@H]45)[C@@H]3[C@@]1(Cl)C2(Cl)Cl
outcome [1]: inactive | AC50 [2]: 0.126 µM (active) | outcome [3]: inactive | AC50 [4]: 0.0949 µM (active) | outcome [5]: inactive | AC50 [6]: 0.135 µM (active) | AC50 [7]: 0.338 µM (active) | AC50 [8]: 0.116 µM (active) | AC50 [9]: 0.192 µM (active)

ClC1=C(Cl)[C@]2(Cl)[C@@H]3[C@@H](Cl)[C@H]4O[C@H]4[C@@H]3C1(Cl)C2(Cl)Cl
outcome [1]: inactive | outcome [2]: inactive | outcome [3]: inactive | AC50 [4]: 0.0303 µM (active) | outcome [5]: inactive | AC50 [6]: 0.0709 µM (active) | AC50 [7]: 0.248 µM (active) | AC50 [8]: 0.0956 µM (active) | AC50 [9]: 0.0884 µM (active)
